The record followed here is PubChem BioAssay (EPA / NIEHS).

As usually defined, the AC50 is the concentration at which the activity in the assay is half-maximal.

“And” between values parts separate entries of the source, which are not always exact repeats. Identical values can stand only once. Some compounds were tested as several samples or in several runs, with calls that do not always agree. The source made the active and inactive calls. How the source made its calls: active means hit-call score of the fitted dose curve at least 0.9, where 1 is the maximum; inactive means score below 0.9.

The experiment is described as follows: BSK_3C_SRB: Viability Assessment in the BioMAP Diversity Plus: 3C Assay (AID 2283023).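 Further: fitted both ways against DMSO so a hit may be signal rise or drop.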 The note with it: primary human endothelial cells (HUVEC). The method, then: BSK_3C is a cell-based, multiplexed-readout assay that uses umbilical vein endothelium, a human vascular primary cell, with measurements taken at 24 hours after chemical dosing in a 96-well plate.BSK_3C_SRB is an assay component measured in the BSK_3C assay. It measures 0.1% sulforhodamine related to cell death using Sulforhodamine staining technology.Data from the assay component BSK_3C_SRB was analyzed into 1 assay endpoint. This assay endpoint, BSK_3C_SRB, was analyzed with bidirectional fitting relative to DMSO as the negative control and baseline of activity. Using a type of viability reporter, gain or loss-of-signal activity can be used to understand changes in the signaling. Furthermore, this assay endpoint can be referred to as a primary readout, because this assay has produced multiple assay endpoints where this one serves a signaling function. To generalize the intended target to other relatable targets, this assay endpoint is annotated to the cell morphology intended target family, where the subfamily is cell conformation.
The levels of cell surface (or secreted, indicated by the prefix "s") biomarker endpoints were measured by ELISA. Overt cytotoxicity to cells in confluent adherent cultures (all systems other than the BT system) was assessed by measuring total protein levels using sulforhodamine B (SRB) staining in parallel cultures at the time of biomarker measurements, indicated as SRB endpoints. For proliferation assays for adherent cell types, individual cell types are cultured at sub-confluence and relative cell numbers quantified by SRB staining at time points optimized for each system (48 h: 3C and CASM3C systems; 72 h: BT and HDF3CGF systems; 96 h: SAg system). SRB was performed by staining cells with 0.1% SRB after fixation with 10% TCA and reading wells at 560 nm.Viability and proliferation of PBMC (T cells) was quantified by Alamar Blue reduction for the SAg and BT systems. For PBMC viability (referred to as PBMC Cytotoxicity within the assay endpoint names), cells were plated (75,000/well in a 96-well plate) and then chemical samples added for 1 h before addition of activators, SEB and TSST-1 (20 ng/mL final concentration each). Cells were incubated for 90 h. Then, Alamar Blue (20 uL/well) (Invitrogen, Cat DAL1100) was added for 6 h, and the plates were read with a fluorescence microplate reader at 546/580 nm (excitation/emission). For PBMC proliferation, cells were plated and activated as above but incubated for only 16 h prior to addition of Alamar Blue. Plates were read after 6 h.
Consider `N=C(N)C(F)(F)C(F)(F)C(F)(F)C(F)(F)C(F)(F)C(F)(F)C(F)(F)F`, for which the AC50 is 54.9 µM (active) and the result was inactive.
For the compound `O=C(O)C(F)(F)C(F)(F)C(F)F`, the outcome was inactive.
On to `CCCCC(CC)COP(=O)(O)OCC(CC)CCCC` (stereo not given), for which the result was inactive and the AC50 was 27.7 µM (active).
Regarding `O=C(O)C(F)(F)C(F)(F)C(F)(F)C(F)(F)F`, the result was inactive.
As for `O=C(CC(=O)C(F)(F)C(F)(F)F)C(F)(F)F`, the result was inactive.
With `FC(F)(F)C(F)(F)C(F)(F)C(F)(F)C(F)(F)C(F)(F)C(F)(F)C(F)(F)CCS`, the result was inactive.
For `C=CC(=O)OCC(F)(F)C(F)(F)C(F)(F)C(F)(F)C(F)(F)C(F)(F)C(F)(F)F`, the outcome was inactive.
On to `OCC(F)(F)C(F)(F)C(F)(F)C(F)F`, for which the result was inactive.
Turning to `O=C(Cl)C(F)(F)C(F)(F)C(F)(F)C(F)(F)C(F)(F)C(F)(F)C(F)(F)C(F)(F)F`, the AC50 was 45 µM (active) and 50.8 µM (active) and 49.9 µM (active).
In the case of `FC(F)(F)C(F)(F)C(F)(F)N(C(F)(F)C(F)(F)C(F)(F)F)C(F)(F)C(F)(F)C(F)(F)F`, the result was inactive.
For `CC(C)(C)C(=O)CC(=O)C(F)(F)C(F)(F)C(F)(F)F`, the outcome was inactive and the AC50 is 48.3 µM (active).
`FC(F)(F)C(F)(F)C(F)(F)C(F)(F)C(F)(F)C(F)(F)C(F)(F)Br`: the outcome was inactive.
In the case of `COC(=O)CCC(F)(F)C(F)(F)C(F)(F)C(F)(F)F`, the outcome was inactive.
For `O[Si](c1ccccc1)(c1ccccc1)c1ccccc1`, the AC50 was 28.9 µM (active).
In the case of `CCCCCCOC(=O)c1ccccc1O`, the AC50 was 39.5 µM (active) and 43.2 µM (active).
In the case of `C=C(C)C(=O)OCC(F)(F)C(F)(F)C(F)(F)F`, the outcome was inactive.
`CCc1ccc(C(c2ccc(CC)cc2)C(Cl)Cl)cc1`: the AC50 is 12.5 µM (active).
In the case of `O=C(O)C(F)(F)C(F)(F)F`, the outcome was inactive.
The same measure, in the same setting: in the case of `FC(F)(F)C(F)(F)C(F)(F)C(F)(F)C(F)(F)C(F)(F)C(F)(F)I` it was “inactive”.
With `Cc1ccc(S(=O)(=O)OCC(F)(F)C(F)(F)C(F)(F)C(F)(F)C(F)(F)C(F)F)cc1`, the AC50 was 45.5 µM (active) and 38.1 µM (active).
Turning to `FC(F)(F)C(F)(F)C(F)(F)C(F)(F)C(F)(F)C(F)(F)CCS`, the result was inactive.
The same measure, in the same setting: under `FC1CC(F)(F)C(F)(F)C1(F)F` (stereo not given) stands “inactive”.
Same read-out and setting: in the case of `O=C(O)C(F)(OC(F)(F)C(F)(OC(F)(F)C(F)(OC(F)(F)C(F)(F)C(F)(F)F)C(F)(F)F)C(F)(F)F)C(F)(F)F` (stereo not given) it was “inactive”.
Regarding `OCC(F)(F)C(F)(F)C(F)(F)C(F)(F)C(F)(F)C(F)F`, the result was inactive.
The same measure, in the same setting: under `CCCCCCCCCCCCCCCC[N+](C)(C)Cc1ccccc1` stands “inactive”.
On to `OCC(F)(F)C(F)(F)C(F)(F)C(F)(F)C(F)(F)C(F)(F)F`, for which the result was inactive and the AC50 is 58.5 µM (active).
For `O=C(O)C(F)(OC(F)(F)C(F)(OC(F)(F)C(F)(F)C(F)(F)F)C(F)(F)F)C(F)(F)F` (stereo not given), the result was inactive.
For `OCC(F)(F)C(F)(F)C(F)(F)F`, the outcome was inactive.
For `CCN(CC)c1ccc2c(C)cc(=O)oc2c1`, the outcome was inactive.
Same read-out and setting: under `O=C(O)C(F)(F)C(F)(F)C(F)(F)C(F)(F)C(F)(F)C(F)(F)C(F)(F)C(F)(F)C(F)(F)C(F)(F)C(F)(F)C(F)(F)C(F)(F)F` stands “inactive”; under `O=C(O)C(F)(F)C(F)(F)OC(F)(F)F`, “inactive”; under `FC(F)(F)C(F)(F)C(F)(F)CI`, “inactive”.
Still for that read-out and setting: in the case of `FC(F)(F)C(F)(F)CNCC(F)(F)C(F)(F)F` it was “inactive”; in that of `C=CC/C=C/C/C=C/C/C=C/C`, “inactive”.
On the same count and under the same terms, under `NC(=O)C(F)(F)C(F)(F)C(F)(F)C(F)(F)F` stands “inactive”.
For the compound `C#C[C@]1(O)CC[C@H]2[C@@H]3CCc4cc(OC)ccc4[C@H]3CC[C@@]21C`, the outcome was inactive.
